In the supplement of paper PMC12297408:
Counter-ions that a name gives are not always drawn.

tested on: Plasmodium falciparum NF54/iGP1_RE9H ulg8 stage V gametocytes; assay: gametocyte viability (luciferase signal relative to DMSO control) (% of DMSO control); higher = less gametocytocidal activity, active = 50 or less; details: concentration: 10 µM; exposure time: 72 h
Summary of the method: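 Viability was calculated relative to the mean of DMSO vehicle wells on each plate. Day-12 stage V gametocytes of line NF54/iGP1_RE9Hulg8 (~2.5% gametocytemia, 3% hematocrit, 0.5% Albumax II medium) were exposed in 96-well plates to compounds at final 10 µM or 1 µM, one well each, for 72 h at 37 °C. Luminescence was then read on an IVIS Lumina II after D-luciferin addition.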

Compound	gametocyte viability
Cc1ccc(Nc2nccc(N(C)c3ccc4c(C)n(C)nc4c3)n2)cc1S(N)(=O)=O [Pazopanib HCl]	109 (inactive)
CC(C)(C)Cn1c(N)nc2ccc(-c3[nH]c(C(C)(C)C)nc3-c3ccc(F)cc3)nc21	105 (inactive)
N#CC(=Cc1ccc2[nH]ccc2c1)C(N)=C(C#N)C#N	104 (inactive)
N#Cc1c(O)c2c(-c3ccc(-c4ccccc4O)cc3)csc2[nH]c1=O	105 (inactive)
Cc1ccc(C(=O)Nc2cccc(C(F)(F)F)c2)cc1Nc1nc(-c2cccnc2)nc2c1cnn2C	98.7 (inactive)
COc1cc(Nc2ncc(F)c(Nc3ccc4c(n3)NC(=O)C(C)(C)O4)n2)cc(OC)c1OC [R406(free base)]	103 (inactive)
Oc1cccc(-c2nc(N3CCOCC3)c3oc4ncccc4c3n2)c1	111 (inactive)
COc1cc(OC)c(/C=C/S(=O)(=O)Cc2ccc(OC)c(NCC(=O)O)c2)c(OC)c1	101 (inactive)
Cn1cnc(-c2cc3nccc(Oc4ccc(NC(=S)NC(=O)Cc5ccccc5)cc4F)c3s2)c1	93.5 (inactive)
OCCn1cc(-c2ccc3c(c2)CC/C3=N\O)c(-c2ccncc2)n1	99.6 (inactive)
CN1CCN(CCOc2cc(OC3CCOCC3)c3c(Nc4c(Cl)ccc5c4OCO5)ncnc3c2)CC1 [Saracatinib (AZD0530)]	92.2 (inactive)
CN(C)CCCn1cc(C2=C(c3c[nH]c4ccccc34)C(=O)NC2=O)c2ccccc21	115 (inactive)
c1cncc(CN2CCC(n3ncc4c(N5CCOCC5)nc(-c5ccc6[nH]ccc6c5)nc43)CC2)c1	103 (inactive)
Cc1cc(Nc2cc(N3CCN(C)CC3)nc(Sc3ccc(NC(=O)C4CC4)cc3)n2)n[nH]1 [VX-680 (MK-0457, Tozasertib)]	84.3 (inactive)
COc1cc2/c(=N/c3ccc(Br)cc3F)nc[nH]c2cc1OCC1CCN(C)CC1 [Vandetanib (Zactima)]	108 (inactive)
